Measurements from the OligoGym collection.
Also: reference of the scale not given here.

These sequences were tested against NAA35 (assay: pooled miR-30 sensor sort-seq; sequence = guide strand). Conditions: shRNA.
TAGTTCACCATTTCTTCCCTTT gave a sensor-assay potency score (higher = more potent) of 0.00785. With TATGTAATAGTACTCGTGCATA the sensor-assay potency score (higher = more potent) was -1.06. Work on TTATTATATAGGTAGCACTTGG yielded a sensor-assay potency score (higher = more potent) of -0.806. Sequence TTAATTCTCGACAAGCTTCTTC has a sensor-assay potency score (higher = more potent) of 0.731. Sequence TCTATTAACCTCATGGTCCGGG has a sensor-assay potency score (higher = more potent) of 0.321. TATATAGGTAGCACTTGGGGGA showed a sensor-assay potency score (higher = more potent) of -0.0355. With TACTGCTAAACATTGTTGGTGT the sensor-assay potency score (higher = more potent) was 0.709. In the case of TAATTATTTTTGCATATCGAGG, the sensor-assay potency score (higher = more potent) is reported as -1.65. TTATTTTTGCATATCGAGGGAA showed a sensor-assay potency score (higher = more potent) of 0.0226. Sequence TTATTCTATCTATTAATCTTGC has a sensor-assay potency score (higher = more potent) of -0.493. Work on TTATATAGGTAGCACTTGGGGG yielded a sensor-assay potency score (higher = more potent) of -1.1. ATATATGTAATAGTACTCGTGC was tested, and the sensor-assay potency score (higher = more potent) was 0.454.

These sequences were tested against NAALADL1 in the same assay as above. Conditions: shRNA.
TTGAGGGGCAGGAAGAAGCTGT was tested, and the sensor-assay potency score (higher = more potent) was -0.568. With TAGACGCTCACATTCACCTGGC the sensor-assay potency score (higher = more potent) was 0.571. TTCCCATACAGCACGTAGCGAT was tested, and the sensor-assay potency score (higher = more potent) was -0.768. In the case of TCTGTGTACACCAGCACCCCAG, the sensor-assay potency score (higher = more potent) is reported as -1.23. Sequence TTGATGTCGGCAGGGTCTGTGT has a sensor-assay potency score (higher = more potent) of -1.45. TTCTGCAGTGTTGATATGCGTT gave a sensor-assay potency score (higher = more potent) of -0.417. Work on TCTCACTGTAGTCACTGACTTT yielded a sensor-assay potency score (higher = more potent) of -1.01. For TTGTCGTAGATGCTCAGGTCGC, the sensor-assay potency score (higher = more potent) was -1.1. With TTACAGAGCAGGTCTCTTGCAT the sensor-assay potency score (higher = more potent) was -0.148. TACAGAGCAGGTCTCTTGCATC showed a sensor-assay potency score (higher = more potent) of -0.894.
